The values that follow come from PubChem BioAssay.

Assay [1] deals with Plasmodium falciparum Sir2 (PF13_0152, Sir2A). Kind of assay: pfSir2 binders on small-molecule microarrays, primary screen, biochemical, small-molecule microarray, 635 nm fluorescence (AID 1098).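 Further: score merges spot fluorescence intensity with its signal-to-noise ratio.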 To be noted: small-molecule microarray binding, fluorescence 635 nm; higher = more signal.
Assay [2] in a line: small-molecule microarray binders of probe aDKK1, primary screen, biochemical, biotinylated probe, 635/667 nm fluorescence (AID 1099).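 Further: score merges 667nm spot fluorescence with signal to noise across triplicate slides; reference of the scale not given here.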 Conditions: higher = more signal.
Assay [3] in a line: small-molecule microarray binders of probe aCHRDL2, primary screen, biochemical, biotinylated probe, 635/667 nm fluorescence (AID 1100). Conditions: higher = more signal.
Assay [4] is described as follows: splicing luciferase reporter signal modulators, primary screen, spliceosome inhibition project, cell-based, HEK293, splice +/- reporter (AID 1101).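 Further: HEK293 cells carrying a splicing-competent luciferase reporter gene; test concentration not given here.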 Conditions: luminescence, 24 h, higher = more signal, called active from +8 up or from −8 down. For orientation: A reporter such as luciferase makes a cellular process visible.
Assay [5] deals with Fibroblast growth factor 10 (Homo sapiens) (UniProt O15520). Put plainly: FGF10 binders on small-molecule microarrays, primary screen, biochemical, small-molecule microarray, 635 nm fluorescence (AID 1102). Conditions: FGF10 binding, fluorescence 635 nm, higher = more signal.
Assay [6] relates to glycogen synthase kinase-3 (GSK3A per assay name; protocol says GSK3B). Put plainly: GSK3 binders on small-molecule microarrays, primary screen, biochemical, small-molecule microarray, 635 nm fluorescence, GSK3A (AID 1103). Further: the record names both GSK3A and GSK3B. To be noted: small-molecule microarray binding, fluorescence 635 nm; higher = more signal.
Assay [7] addresses Epidermal growth factor receptor (Homo sapiens) (UniProt P00533). Kind of assay: EGFR binders on small-molecule microarrays, primary screen, biochemical, small-molecule microarray, 635 nm fluorescence (AID 1104).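 Further: score merges 667 nm emission intensity with spot signal to noise over triplicate slides.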 Conditions: EGFR binding, higher = more signal.
Assay [8] addresses Follistatin-related protein 3 (Homo sapiens) (UniProt O95633). Kind of assay: FSTL3 binders on small-molecule microarrays, primary screen, biochemical, small-molecule microarray, 635 nm fluorescence (AID 1105).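 Further: score merges emission near 667 nm and signal to noise per printed spot across three slides.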 To be noted: FSTL3 binding, higher = more signal.
Assay [9] addresses Dickkopf-related protein 1 (Homo sapiens) (UniProt O94907). Kind of assay: DKK1 binders on small-molecule microarrays, primary screen, biochemical, small-molecule microarray, 635 nm fluorescence scan (AID 1106).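 Further: score merges emission near 667 nm with signal to noise over three replicate slides.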 To be noted: DKK1 binding, higher = more signal.
Assay [10] relates to Inhibin beta A chain (activin A). Put plainly: INHBA (activin A) binders on microarrays, primary screen, biochemical, small-molecule microarray, 635 nm fluorescence scan (AID 1107).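 Further: mouse activin A protein probed at 4.33 µg/mL on printed slides; score merges bound-protein fluorescence near 667 nm with spot signal-to-noise.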 To be noted: small-molecule microarray binding, higher = more signal.

Active and inactive are the calls of the source.

Follistatin-related protein 3 (Homo sapiens), sequence (O95633 whole entry, looked up): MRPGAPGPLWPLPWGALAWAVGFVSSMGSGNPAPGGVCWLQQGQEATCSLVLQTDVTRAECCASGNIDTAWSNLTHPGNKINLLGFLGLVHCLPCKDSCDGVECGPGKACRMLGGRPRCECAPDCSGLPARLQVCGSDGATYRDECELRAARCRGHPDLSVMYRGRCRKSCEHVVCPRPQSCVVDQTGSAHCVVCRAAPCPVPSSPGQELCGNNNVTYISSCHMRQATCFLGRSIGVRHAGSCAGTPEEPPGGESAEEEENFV
Epidermal growth factor receptor (Homo sapiens), sequence (P00533 whole entry, looked up): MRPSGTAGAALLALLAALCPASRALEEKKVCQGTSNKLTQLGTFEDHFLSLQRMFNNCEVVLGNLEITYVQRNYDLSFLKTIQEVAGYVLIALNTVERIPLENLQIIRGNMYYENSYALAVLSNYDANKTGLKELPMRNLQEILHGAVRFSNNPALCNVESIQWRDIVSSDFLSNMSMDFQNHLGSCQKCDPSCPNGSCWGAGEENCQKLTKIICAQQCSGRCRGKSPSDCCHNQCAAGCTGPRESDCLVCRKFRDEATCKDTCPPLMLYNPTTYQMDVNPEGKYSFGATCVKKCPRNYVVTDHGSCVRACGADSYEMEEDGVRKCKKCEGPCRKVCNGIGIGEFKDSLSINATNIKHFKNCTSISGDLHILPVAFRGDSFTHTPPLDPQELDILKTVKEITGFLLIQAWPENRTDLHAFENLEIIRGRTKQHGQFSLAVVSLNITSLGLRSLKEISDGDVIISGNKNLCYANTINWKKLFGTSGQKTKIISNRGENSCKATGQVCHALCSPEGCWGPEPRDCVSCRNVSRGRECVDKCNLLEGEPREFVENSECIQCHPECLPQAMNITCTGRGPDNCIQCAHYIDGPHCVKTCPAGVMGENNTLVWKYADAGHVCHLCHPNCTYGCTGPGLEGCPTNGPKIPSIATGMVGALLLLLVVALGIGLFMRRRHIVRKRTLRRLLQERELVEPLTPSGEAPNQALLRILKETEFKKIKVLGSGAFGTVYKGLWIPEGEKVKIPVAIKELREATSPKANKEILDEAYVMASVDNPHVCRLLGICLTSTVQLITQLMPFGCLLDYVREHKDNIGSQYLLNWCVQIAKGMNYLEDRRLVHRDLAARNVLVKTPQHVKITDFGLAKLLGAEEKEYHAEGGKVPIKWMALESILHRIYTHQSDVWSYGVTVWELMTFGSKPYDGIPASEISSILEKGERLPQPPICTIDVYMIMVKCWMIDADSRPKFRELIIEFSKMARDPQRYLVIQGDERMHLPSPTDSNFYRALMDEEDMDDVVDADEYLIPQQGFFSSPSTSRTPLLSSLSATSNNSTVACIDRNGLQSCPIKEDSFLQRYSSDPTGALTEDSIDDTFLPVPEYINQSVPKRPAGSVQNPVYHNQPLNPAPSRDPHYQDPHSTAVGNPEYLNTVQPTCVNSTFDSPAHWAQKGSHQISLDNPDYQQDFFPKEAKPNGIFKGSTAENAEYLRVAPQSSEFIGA
Dickkopf-related protein 1 (Homo sapiens), sequence (O94907 whole entry, looked up): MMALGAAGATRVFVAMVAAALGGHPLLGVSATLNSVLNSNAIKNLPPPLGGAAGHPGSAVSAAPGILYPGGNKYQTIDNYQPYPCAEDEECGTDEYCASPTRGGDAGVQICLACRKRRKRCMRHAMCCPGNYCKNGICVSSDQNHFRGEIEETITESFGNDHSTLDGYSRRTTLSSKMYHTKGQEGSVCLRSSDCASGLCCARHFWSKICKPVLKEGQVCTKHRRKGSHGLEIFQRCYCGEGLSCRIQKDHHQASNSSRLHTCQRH
Fibroblast growth factor 10 (Homo sapiens), sequence (O15520 whole entry, looked up): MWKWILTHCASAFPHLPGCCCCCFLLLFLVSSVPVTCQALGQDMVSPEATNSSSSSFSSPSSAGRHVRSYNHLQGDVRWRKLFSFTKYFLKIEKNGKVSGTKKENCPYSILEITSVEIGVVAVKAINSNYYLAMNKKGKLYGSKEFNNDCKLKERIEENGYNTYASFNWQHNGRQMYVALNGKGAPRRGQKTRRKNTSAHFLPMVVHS

`C=CCOC(=O)[C@H]1[C@@H]2C(=O)O[C@@H](c3ccccc3)[C@@H](c3ccccc3)N2[C@@H](c2ccc(OCCOC(=O)[C@H]3C[C@H]4C(=O)N5CCC[C@H]5C(=O)N4[C@H]3c3ccc(O)cc3)cc2)[C@]12C(=O)Nc1ccccc12`: the composite z-score in assay [1] is 1.54; in assay [2], -0.202; in assay [3], 0.106; in assay [5], 1.47; in [6], 1.36; in assay [7], 0.999. In addition, the results for the composite z-score in assay [8], in assay [9] and in assay [10] were 1.39, 1.81 and 0.39, respectively. For the same compound, the z-score in assay [4] was 0.994 (inactive).

As for `NCCCCCNC(=O)[C@@H]1C[C@@H]2C(=O)N[C@@H](Cc3ccccc3)C(=O)N2[C@@H]1c1cccc(OCCO)c1`, the composite z-score in assay [1] was 1.14; in assay [2], 0.53; in assay [3], 0.359; in assay [5] it was 0.519; in assay [6], 0.232; in assay [7] it was -0.235. Also, the composite z-score is -0.374 in assay [8], 0.378 in [9] and 0.619 in assay [10]. The z-score in [4] is -0.0581 (inactive).

`NC(=O)[C@@H]1[C@H]2C(=O)O[C@H](c3ccccc3)[C@H](c3ccccc3)N2[C@H](c2ccc(O)cc2)[C@@]12C(=O)Nc1ccc(C#CC3(O)CCCCCC3)cc12`: the composite z-score in assay [1] is 0.61; in assay [2], -0.127; in assay [3] it was 0.523; in [5], -0.177; in assay [6] it was -1.05; in assay [7], -0.497. Further, the composite z-score in assay [8] was -0.846; in assay [9], -0.193; in [10] it was -0.257. In addition, the z-score in assay [4] is 0.0171 (inactive).

Regarding `CCCC[C@@H]1C[C@H]1[C@@H](NC(=O)c1ccco1)c1ccc(C(=O)OC)cc1`, the composite z-score in assay [1] is -0.433; in assay [2] it was 0.0294; in [3], 0.838; in assay [5], 0.0373; in assay [6], -1.09; in [7], -0.643. The figures for the composite z-score in assay [8], in assay [9] and in [10] were -0.76, -0.633 and 0.807, respectively. The z-score in assay [4] is 0.965 (inactive).

Consider `[N-]=[N+]=NCc1ccccc1C[C@]1(C(=O)NCC(O)CO)N=C(c2ccc(OCCCO)cc2)O[C@H]1c1ccccc1` (stereo not given in full), for which the composite z-score in assay [1] is -0.338; in assay [2] it was 1.04; in assay [3], 0.889; in [5], -0.337; in assay [6], -0.836; in assay [7], -0.886. Moreover, the values for the composite z-score in assay [8], in assay [9] and in [10] were -0.689, -1.37 and 0.51, respectively. In addition, the z-score in assay [4] was 0.321 (inactive).

Turning to `O=C1c2ccccc2[C@](Cc2ccccc2I)(C(=O)NC2CC2)[C@H](c2ccc(CO)cc2)N1C1CCCCC1`, the composite z-score in [1] is 1.19; in assay [2], -0.809; in assay [3], -0.589; in assay [5], 0.724; in assay [6], 1.33; in assay [7] it was 0.543. The composite z-score was determined as 1.05 in assay [8], 0.529 in assay [9] and 0.435 in [10]. Further, the z-score in [4] was -0.578 (inactive).

As to `O=C1OCC=C[C@H]2OC34C=CCN(CCN5CCOCC5)C(=O)[C@H]3N(CCCO)C(=O)[C@@H]4[C@@H]12` (stereo not given in full), the composite z-score is 0.112 in [1]; -0.218 in assay [2]; -0.0654 in assay [3]; -0.116 in [5]; 0.394 in assay [6]; -0.0604 in assay [7]. Moreover, the composite z-score in assay [8] came out at 0.292; in assay [9] it was 0.163; in assay [10], 0.715. In [4], the z-score was -1.52 (inactive).

On to `C=CCOC(=O)[C@H]1[C@@H]2C(=O)O[C@@H](c3ccccc3)[C@@H](c3ccccc3)N2[C@@H](c2ccc(OCCOC(=O)[C@@H]3C[C@@H]4C(=O)N5CCC[C@H]5C(=O)N4[C@@H]3c3cccc(OCCO)c3)cc2)[C@]12C(=O)Nc1ccccc12`, for which the composite z-score in assay [1] is 1.19; in assay [2] it was -0.0198; in [3] it was 0.0715; in assay [5], 1.12; in assay [6] it was 1.31; in assay [7], 0.5. In addition, the composite z-score came out at 0.895 in [8], 0.651 in assay [9] and 0.563 in assay [10]. The z-score in assay [4] is -0.978 (inactive).

For the compound `COc1ccc(CCNC(=O)[C@@]2(Sc3ccc(C)cc3)CC(=O)N(C3CCCCC3)[C@@H]2c2ccc(CO)cc2I)cc1`, the composite z-score in assay [1] was 1.09; in assay [2] it was -0.0662; in assay [3] it was 0.44; in assay [5], 0.724; in assay [6], 0.974; in [7] it was 0.0902. In addition, the composite z-score in assay [8] is 1.03; in assay [9], 0.0743; in assay [10] it was 0.327. Further, the z-score in [4] was 0.451 (inactive).

With `C=CC[C@]1(C(=O)NCCCOC)N=C(c2ccc(OCCCO)cc2)O[C@H]1c1ccccc1N=[N+]=[N-]`, the composite z-score in [1] was 1.65; in [2], -0.188; in assay [3], 0.658; in assay [5], 1.44; in assay [6], 0.746; in assay [7] it was -0.223. Further, the figures for the composite z-score in assay [8], in assay [9] and in assay [10] were 0.348, -0.516 and 1.29, respectively. For the same compound, the z-score in assay [4] was -0.885 (inactive).

For `CC(C)C(CO)N1C(=O)[C@@H]2[C@H]3C(=O)OCC=C[C@H]3OC23C=CCN(C(C)C)C(=O)[C@@H]13` (stereo not given in full), the composite z-score was -0.542 in assay [1]; -0.202 in assay [2]; -0.25 in assay [3]; -0.321 in assay [5]; 0.269 in [6]; 0.0755 in [7]. Besides, the composite z-score in assay [8] came out at 0.354; in assay [9], 0.254; in assay [10] it was 0.756. Besides, the z-score in assay [4] was 0.181 (inactive).

`COCCOC(=O)N1C(=O)[C@@]2(c3cc(C#CC4=CCCCC4)ccc31)[C@H](c1ccc(O)cc1)N1[C@H](c3ccccc3)[C@H](c3ccccc3)OC(=O)[C@H]1[C@@H]2C(N)=O`: the composite z-score in [1] is 1.03; in assay [2], -0.327; in assay [3], -0.624; in [5], 1.17; in assay [6], 1.12; in assay [7], 0.584. The values for the composite z-score in [8], in assay [9] and in assay [10] were 1.16, 0.639 and 0.155, respectively. Also, the z-score in assay [4] was -1.03 (inactive).

On to `O=C(c1ccccc1)N1Cc2ccccc2[C@@H]2OC(c3ccc(OCCCO)cc3)=N[C@]2(Cc2ccccc2)C1=O`, for which the composite z-score in assay [1] stood at 1.35; in assay [2], 0.114; in [3], 0.431; in assay [5], 1.24; in [6], 1.33; in [7] it was 0.444. The composite z-score came out at 1.03 in assay [8], 0.0731 in [9] and 0.3 in [10]. Further, the z-score in assay [4] is -0.0808 (inactive).

`C=C(C)C1C(=C)CN([C@H](CO)c2ccccc2)C1=O` (stereo not given in full): the composite z-score in assay [1] was 1.35; in assay [2], -0.172; in assay [3], 0.22; in [5] it was -0.0267; in [6], -0.599; in assay [7], -0.476. In addition, the composite z-score is -0.0684 in [8], -0.153 in assay [9] and 1.36 in assay [10]. Moreover, the z-score in [4] is -0.622 (inactive).

In the case of `CN(C)CCCNC(=O)[C@@]1(c2ccc([N+](=O)[O-])cc2)CC(=O)N(C2CCCCC2)[C@@H]1c1ccc(CO)cc1I`, the composite z-score in assay [1] is 1.12; in [2], -0.116; in assay [3], 0.736; in assay [5] it was -0.341; in [6], 1.28; in assay [7], -0.0949. The figures for the composite z-score in assay [8], in [9] and in [10] were 0.381, -0.212 and 0.462, respectively. In assay [4], the z-score was -3.68 (inactive).

Regarding `C=CC[C@@]1(C(=O)NCc2ccccc2)N=C(c2ccc(OCCCO)cc2)O[C@@H]1c1ccccc1N=[N+]=[N-]`, the composite z-score is 0.888 in [1]; 0.925 in [2]; 1.02 in [3]; 1.22 in assay [5]; -0.119 in assay [6]; -0.104 in [7]. In addition, the composite z-score is 0.751 in assay [8], -0.295 in [9] and 0.817 in [10]. In addition, the z-score in assay [4] is -1.35 (inactive).
